# PubChem BioAssay (NCI)
# This is part of a sample that, as a whole, favours compounds with a hit. Of some 83,000 tested, about 20% had one in any assay.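 Assay: single dose, 48 h. Readout: percent growth (0 = no net growth; negative = cell death). Active: <10.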 Values without a mark were called inactive. Activity calls are given as the source filed them.
# Experiments:
# Test in all cases: NCI-60 one-dose screen, 48 h (100 = growth as untreated, 0 = no growth, -100 = all killed)
# Settings in all cases: 10 µM unless noted
# NCI-H23 lung = tested on: NCI-H23 lung
# NCI-H226 lung = tested on: NCI-H226 lung
# NCI-H322M lung = tested on: NCI-H322M lung
# HOP-62 NSCLC = tested on: HOP-62 NSCLC
# NCI-H460 lung = tested on: NCI-H460 lung
# HOP-92 NSCLC = tested on: HOP-92 NSCLC
# NCI-H522 lung = tested on: NCI-H522 lung
# A549/ATCC NSCLC = tested on: A549/ATCC NSCLC
# 786-0 renal = tested on: 786-0 renal
# COLO 205 colon = tested on: COLO 205 colon
# DU-145 prostate = tested on: DU-145 prostate
# K-562 leukemia = tested on: K-562 leukemia
# MALME-3M melanoma = tested on: MALME-3M melanoma
# MDA-MB-231 breast = tested on: MDA-MB-231 breast
# RXF 393 renal = tested on: RXF 393 renal
# SF-268 CNS = tested on: SF-268 CNS
# SF-295 CNS = tested on: SF-295 CNS
# SF-539 CNS = tested on: SF-539 CNS
# UACC-257 melanoma = tested on: UACC-257 melanoma
# M14 melanoma = tested on: M14 melanoma
Compound,growth (NCI-H23 lung),growth (NCI-H226 lung),growth (NCI-H322M lung),growth (HOP-62 NSCLC),growth (NCI-H460 lung),growth (HOP-92 NSCLC),growth (NCI-H522 lung),growth (A549/ATCC NSCLC),growth (786-0 renal),growth (COLO 205 colon),growth (DU-145 prostate),growth (K-562 leukemia),growth (MALME-3M melanoma),growth (MDA-MB-231 breast),growth (RXF 393 renal),growth (SF-268 CNS),growth (SF-295 CNS),growth (SF-539 CNS),growth (UACC-257 melanoma),growth (M14 melanoma)
O=C(CSc1nc2ccc([N+](=O)[O-])cc2[nH]1)Nc1ccc(Br)cc1,44.1%,47.9%,86.7%,50.9%,47.7%,-8.92% (active),20.9%,44.5%,48.3%,41.2%,62.2%,26.9%,40.9%,67.7%,85.5%,65.5%,56.5%,70.5%,37.7%,50.1%
N#Cc1c(NC(=O)c2cccs2)[n+]([O-])c2ccc(Cl)cc2[n+]1[O-],103%,92.1%,108%,95.7%,113%,94.8%,93.7%,122%,107%,113%,121%,106%,92%,82.7%,127%,106%,93.8%,108%,120%,80.2%
CC(C)C[C@@H](C(=O)N[C@H](C(=O)OC1CCCC1)c1ccccc1)[C@H](O)C(=O)NO,55.6%,70.1%,69.2%,26.9%,92.4%,65.7%,41.1%,56%,67.8%,78.6%,68.3%,22.7%,38.3%,9.77% (active),7.55% (active),88.9%,60.8%,52.2%,36%,54.5%
N=C(N)c1ccc(-c2ccc(-c3ccc(F)cc3)s2)s1,-62.6% (active),90.4%,-29.7% (active),57%,-64.9% (active),28.5%,-72% (active),-65.8% (active),-57.5% (active),-80.6% (active),-86.3% (active),-61.4% (active),76.9%,-54.4% (active),-69.1% (active),-19.5% (active),-76.4% (active),-29% (active),-50.2% (active),-45.5% (active)
N#CC(C#N)N=Nc1ccc(Cl)cc1Cl,86.2%,97.7%,107%,80.7%,105%,-26.5% (active),39.3%,105%,91.2%,67.2%,80.8%,40.7%,77.3%,68.2%,116%,103%,100%,74.7%,87.3%,81.8%
Cc1c2ccccc2nc2c1ccc1cccnc12,74.5%,96.5%,101%,105%,73.8%,106%,63.5%,59.8%,95.8%,50.8%,95.6%,44.1%,88.3%,103%,108%,99.8%,89.3%,100%,72.3%,84.9%
C#CCOc1ccc2ncnc(Nc3cccc(NC(=O)CCl)c3)c2c1,73.5%,88.3%,92.1%,93.2%,49.2%,85%,38.9%,67%,72.6%,96.7%,74%,55.2%,71.9%,73.7%,79.6%,60.6%,106%,84.4%,80.3%,77.1%
Cc1cccc(N2CCN(C(=S)c3ccc4c(c3)OCO4)CC2)c1,31.3%,57.2%,33.2%,28.9%,8.2% (active),74.4%,-25.2% (active),31.7%,30.2%,-36% (active),11%,14%,21.8%,45.3%,-15.1% (active),47.2%,2.38% (active),-26.9% (active),32.5%,-4.87% (active)
N#Cc1c(-c2ccccc2)nc2c(c(-c3ccccc3)nn2-c2ccccc2)c1-c1ccc(N2CCOCC2)cc1,96.9%,92.7%,92.3%,95.3%,92.5%,85.8%,92%,77.2%,86.3%,79.6%,91.5%,-20% (active),104%,97.3%,95%,104%,107%,93.7%,101%,92.3%
CCCCCCC(CCCC)COC(=O)c1ccc(Cl)cc1 (stereo not given),110%,92.8%,111%,119%,102%,89.5%,105%,117%,103%,108%,105%,104%,111%,106%,105%,102%,102%,106%,112%,104%
Nc1n[nH]c2ccc([C@@H]3Nc4cc5[nH]ncc5cc4[C@H]4C5CCC(C5)[C@@H]34)cc12 (stereo not given in full),27.3%,15%,43%,46.9%,7.16% (active),58.2%,13.9%,24.6%,28.3%,-11.9% (active),21.2%,10.6%,46.9%,12.7%,-2.95% (active),45.4%,11.8%,-11.3% (active),67.4%,-3.7% (active)
Cc1c2cnccc2c(C)c2c1c1cc(C3OCCCO3)ccc1n2C,-31.9% (active),-4.43% (active),-2.25% (active),-13% (active),0.184% (active),-10.5% (active),-41.6% (active),2.33% (active),11.8%,-17.6% (active),3.92% (active),3.75% (active),-62.9% (active),-26.1% (active),-78.9% (active),1.29% (active),0.404% (active),-55.1% (active),-25.8% (active),-79.8% (active)
COc1cc(C(=O)C(=O)c2cc(OC)c(O)c(OC)c2)cc(OC)c1O,101%,91%,94.4%,93.2%,101%,91.7%,89.6%,99.5%,103%,105%,119%,122%,103%,97.2%,104%,99.3%,109%,97.1%,98.3%,104%
COC(=O)C1=C(C(=O)Nc2cccnc2)C2OC1(C(Cc1ccccc1)Oc1ccccc1)C1OC21 (stereo not given),95.9%,88.4%,98.4%,93%,103%,-74.2% (active),-48% (active),88.8%,49.7%,-46.9% (active),72.8%,-48.4% (active),-74.7% (active),59.8%,59.1%,86.5%,100%,72%,79.1%,11.7%
CCN1C(=O)N(CC)C2C1NN=c1s/c(=C\c3ccccc3Br)c(=O)n12 (stereo not given),27.1%,56.7%,37.5%,40%,3.66% (active),19.5%,0.628% (active),12.3%,17.4%,3.13% (active),10.5%,13.1%,42%,13.9%,50.7%,43.9%,9.97% (active),-16% (active),56%,8.22% (active)
